Compound activity: PubChem, National Center for Advancing Translational Sciences (NCATS)
Rows were chosen to be rich in hits. Some 8.5% of all compounds tested hit in one or more screens of this group.
ALDH1A1 inh: blocks purified human ALDH1A1 activity; P00352; Purified ALDH1A1, NADH fluorescence, propionaldehyde substrate; Potency, µM (series often up to 75.3 µM), for the others: at the top dose activity, negative = inhibition, usual class: inhibitors; 7.3% of 220,000 active; AID 1030; active = well fitted inhibition curve with a large enough effect, not every such curve was filed as active; inconclusive = small, poorly fitted or top-dose-only effect, or another doubt; inactive = no such curve, though single readings can be large or run the other way;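 note: potency is the fitted concentration of half-maximal effect; plate controls were no enzyme wells and a reference inhibitor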
Target sequence (P00352 whole entry, looked up): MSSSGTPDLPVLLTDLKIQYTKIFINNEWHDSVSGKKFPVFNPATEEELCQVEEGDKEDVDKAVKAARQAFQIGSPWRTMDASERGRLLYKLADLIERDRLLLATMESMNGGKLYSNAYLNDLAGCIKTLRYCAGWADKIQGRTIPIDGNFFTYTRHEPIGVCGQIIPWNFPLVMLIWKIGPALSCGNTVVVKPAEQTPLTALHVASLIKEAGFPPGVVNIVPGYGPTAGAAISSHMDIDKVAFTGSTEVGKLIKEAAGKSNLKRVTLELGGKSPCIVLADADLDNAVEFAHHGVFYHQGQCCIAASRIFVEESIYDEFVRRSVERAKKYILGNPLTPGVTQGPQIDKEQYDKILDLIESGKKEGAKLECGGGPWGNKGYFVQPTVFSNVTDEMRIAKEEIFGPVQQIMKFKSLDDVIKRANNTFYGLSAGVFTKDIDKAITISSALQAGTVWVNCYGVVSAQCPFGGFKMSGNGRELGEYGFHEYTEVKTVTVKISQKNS
Sfp PPTase inh: Sfp phosphopantetheinyl transferase inhibition | Q9F4F7 | Biochemical Sfp PPTase activity, qHTS | Potency, µM, for the others: largest response in the series, negative = inhibition, hits mostly inhibitors | 3.5% of 310,000 active | AID 1490;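 note: the enzyme is Sfp with the accession as filed and its product quenches rhodamine fluorescence; potency is the fitted concentration of half-maximal effect; 0% = enzyme reaction without inhibitor and -100% = no enzyme wells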
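Step 1, compound plus 15 nM Sfp-PPTase, 15 min, room temperature. Step 2, add rhodamine-CoA (5 uM) and BHQ-2-YbbR (12.5 uM). Step 3, read 525/598 nm fluorescence at 0 and 30 min.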
RGS12 GoLoco inh: RGS12 GoLoco-Gai1 interaction inhibition. P63096. Gai1:RGS12 GoLoco peptide FP, rhodamine, 10 min. Potency, µM (series often up to 61.6 µM), inactives show at the highest dose activity, negative = inhibition, most hits filed as inhibitors. 0.44% of 230,000 active. AID 880; active = well fitted inhibition curve with a large enough effect, not every such curve was filed as active; inactive = no such curve, though single readings can be large or run the other way; note: potency is the fitted concentration of half-maximal effect; nearly all actives have a fitted effect of over 30% in size
JMJD2E inh: JMJD2E (human) inhibition | B2RXH2 | JMJD2E catalytic domain, FDH-coupled NADH fluorescence (FDH is formaldehyde dehydrogenase) | Potency, µM (highest dose often 57.1 µM), for inactives: at the top dose activity change, negative = inhibition, hits mostly inhibitors | 1.6% of 230,000 active; active = well fitted inhibition curve with a large enough effect, not every such curve was filed as active; inconclusive = small, poorly fitted or top-dose-only effect, or another doubt; inactive = no such curve, though single readings can be large or run the other way;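 note: potency is the fitted concentration of half-maximal effect; 0% = wells with enzyme and -100% = buffer wells without enzyme; nearly all actives have a fitted effect of over 50% in size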
Coupling enz: coupling enzyme interference in Giardia aldolase counter-screen | coupling enzyme system counterscreen, AmpLite Red fluorescence | activity change, negative = inhibition, % at 58.2 µM, hits read low | 0.67% of 290,000 active | AID 2472; in the data active = activity change below about -30%
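Compounds tested against the coupling enzymes alone at 57.5 uM final; readout was AmpLite Red fluorescence (525/598 nm) after 20 min at RT.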
NPSR antag: antagonists of human neuropeptide S receptor cAMP signaling | Q6W5P4 | CHO-NPSR cells, cAMP TR-FRET, antagonist mode | Potency, µM (doses to about 38.3 µM), without a hit: at the highest dose activity change, negative = inhibition, usual class: inhibitors | 1% of 220,000 active | AID 1461; note: potency is the fitted concentration of half-maximal effect; nearly all actives have a fitted effect of over 50% in size
An asterisk follows results filed as active; ! = not confirmed by another sample; [ ] = dose if it differs, or a comment. Unless noted, calls come from the whole dose curve; as a rule, active = well fitted curve in the direction sought with a large enough effect; inconclusive = small, poorly fitted or top-dose-only effect, or another doubt; inactive = no such curve, though single readings can be large; an effect the other way counts as inactive or inconclusive. Unless noted, % is set by controls: 0 for no effect and ±100 for the full control effect.

`Cc1cc(F)ccc1NCc1cc2c(cc1[N+](=O)[O-])OCO2` gave ALDH1A1 inh 11.2µM*, Sfp PPTase inh -14.1%, RGS12 GoLoco inh -2.3%, JMJD2E inh -7.1%, Coupling enz -3.9 and NPSR antag -22.8%[46.1 µM].
Screening Cc1ccc(-n2nc(-c3ccco3)cc2C(=O)O)cc1 returned Sfp PPTase inh 22.4µM*, RGS12 GoLoco inh -9.0%, JMJD2E inh inconclusive, Coupling enz 9.2 and NPSR antag 2.9%.
CCOC(=O)c1c(NC(C)=O)sc2c1CCN(Cc1ccccc1)C2 was read as Sfp PPTase inh 1.4% and Coupling enz -0.3.
For O=C(CN1C(=O)c2ccccc2C1=O)NN1C(=O)c2ccccc2C1=O the results were ALDH1A1 inh 2.82µM*, Sfp PPTase inh 44.7µM*, RGS12 GoLoco inh 15.6%, JMJD2E inh inconclusive, Coupling enz 0.5 and NPSR antag inconclusive.
O=C(Nc1ccc(CN2CCOCC2)cc1)c1ccco1 was read as Sfp PPTase inh 7.2% and Coupling enz 1.4.
`O=C(N[C@H](Cc1cc(=O)[nH]c2ccccc12)C(=O)O)c1ccc(Cl)cc1` gave Sfp PPTase inh 13.1% and Coupling enz -1.4.
For Cc1onc(-c2ccccc2)c1C(=O)Nc1nnc(COc2ccc(Cl)cc2)s1 the results were ALDH1A1 inh 1.12µM*, Sfp PPTase inh 7.08µM*, RGS12 GoLoco inh -17.2%, JMJD2E inh inconclusive, Coupling enz -1.1 and NPSR antag -15.4%[46.1 µM].
Screening CCn1c(SCC(=O)N/N=C/C(C)=C\c2ccco2)nnc1-c1ccccc1 returned ALDH1A1 inh inconclusive, Sfp PPTase inh -29.7%, RGS12 GoLoco inh 5.5%, JMJD2E inh 1.6%, Coupling enz -19.1 and NPSR antag -6.2%.
COc1ccc(S(=O)(=O)N(C)c2c(C)n(C)n(-c3ccccc3)c2=O)cc1OC was read as ALDH1A1 inh inconclusive, Sfp PPTase inh 6.9%, RGS12 GoLoco inh -7.2%, JMJD2E inh -0.7%, Coupling enz 2.4 and NPSR antag -16.1%[46.1 µM].
Screening Cc1cccn2c(=O)c(/C=C(\C#N)C(=O)NCc3ccco3)c(N3CCCCCC3)nc12 returned Sfp PPTase inh -5.4%, RGS12 GoLoco inh -1.2%, JMJD2E inh -4.3%, Coupling enz -1.2 and NPSR antag inconclusive.
`CCc1c2c(nc3ccc(OC)cc13)OC(CC)C2` (stereo unspecified) gave ALDH1A1 inh -9.0%, Sfp PPTase inh 15.4%, RGS12 GoLoco inh -1.4%, JMJD2E inh -9.6% and Coupling enz 2.1.
`O=C(CCC(=O)N1CCOc2ccccc21)Nc1ccccc1Br` gave Sfp PPTase inh 17.1% and Coupling enz 0.3.
COCc1cc(C)nc(SCC(=O)Nc2ccc(C)c(C)c2)c1C#N was read as ALDH1A1 inh inconclusive, Sfp PPTase inh 11.6%, RGS12 GoLoco inh 5.9%, JMJD2E inh inconclusive, Coupling enz -0.1 and NPSR antag -16.3%[46.1 µM].
For O=C(O)CN1C(=O)/C(=C/c2ccccc2Br)Oc2ccccc21 the results were Sfp PPTase inh 24.8% and Coupling enz 9.2.
Screening O=C(C1=NN[C@@H]2C(=O)N(c3cccc(F)c3)C(=O)[C@H]12)c1cnccn1 returned ALDH1A1 inh 6.31µM*, Sfp PPTase inh inconclusive, RGS12 GoLoco inh -32.7%, JMJD2E inh inconclusive, Coupling enz 0.7 and NPSR antag -28.4%.
`O=C(CSc1nnc(COc2cccc3ccccc23)o1)N1c2ccccc2CCc2ccccc21` gave ALDH1A1 inh 22.4µM*, Sfp PPTase inh 6.5%, RGS12 GoLoco inh 4.6%, JMJD2E inh 0.1%, Coupling enz -0.7 and NPSR antag -19.6%[46.1 µM].
`C[Si](C)(C)C#Cc1ccccc1NC(=S)Nc1ccccc1` gave ALDH1A1 inh 12.6µM*, Sfp PPTase inh 79.4µM*, RGS12 GoLoco inh 0.0%, JMJD2E inh inconclusive and Coupling enz 1.9.
S=C(NCCc1ccccc1)Nc1ccc(Nc2ccccc2)cc1 was read as ALDH1A1 inh inconclusive, Sfp PPTase inh -15.8%, RGS12 GoLoco inh 5.3%, JMJD2E inh -6.9%, Coupling enz 0.1 and NPSR antag 57.4%.
`Cc1c(Cc2ccccc2)c(=O)n2c([nH]c3ccccc32)c1C#N` gave Sfp PPTase inh 79.4µM*, RGS12 GoLoco inh 6.9%, JMJD2E inh inconclusive, Coupling enz -15.8 and NPSR antag inconclusive.
`NNC(=O)C(Cc1c[nH]c2ccccc12)NC(=O)c1ccccc1` (stereo unspecified) gave ALDH1A1 inh -17.9%, Sfp PPTase inh -9.4%, RGS12 GoLoco inh 20.3%, JMJD2E inh 58.3%, Coupling enz 2.5 and NPSR antag -24.8%.
For O=C(COc1ccc(Cl)cc1)NCC(=O)N/N=C/c1cccs1 the results were ALDH1A1 inh inconclusive, Sfp PPTase inh 3.2%, RGS12 GoLoco inh -11.1%, JMJD2E inh -3.0%, Coupling enz 0.4 and NPSR antag 14.2%.
O=C(/C=C/c1ccc(Cl)cc1)Nc1nccs1 was read as ALDH1A1 inh 2.4%, Sfp PPTase inh 7.5%, RGS12 GoLoco inh 3.6%, JMJD2E inh 5.2%, Coupling enz -2.6 and NPSR antag 3.0%.
Screening O=C(O)CC/C(=C\c1ccc(N2CCOCC2)c([N+](=O)[O-])c1)c1nc2ccccc2s1 returned ALDH1A1 inh 6.31µM*, Sfp PPTase inh 17.2%, RGS12 GoLoco inh 8.8%, JMJD2E inh -0.6%, Coupling enz 1.0 and NPSR antag -12.6%.
For O=C(O)C1CCN(S(=O)(=O)c2ccc(N3CCCC3C(=O)O)c([N+](=O)[O-])c2)CC1 (stereo unspecified) the results were Sfp PPTase inh -21.3% and Coupling enz 0.3.
`Cc1sc2nc(CN3CCOCC3)nc(Oc3ccc(NC(=O)c4ccco4)cc3)c2c1C` gave ALDH1A1 inh 17.8µM*, Sfp PPTase inh 89.1µM*!, RGS12 GoLoco inh 9.6%, JMJD2E inh -6.1%, Coupling enz 5.7 and NPSR antag -21.1%[46.1 µM].
For CCc1ccc2nc(N(CCCN(C)C)C(=O)c3ccc(S(=O)(=O)N4CCc5ccccc5C4)cc3)sc2c1 the results were Sfp PPTase inh 63.1µM*.
For Cc1n[nH]c(C)c1SCC(=O)Nc1ccc(F)cc1 the results were ALDH1A1 inh -5.3%, Sfp PPTase inh 21.8%, RGS12 GoLoco inh 2.3%, JMJD2E inh 12.5%, Coupling enz -0.3 and NPSR antag -3.7%[46.1 µM].
